From PubChem BioAssay (EPA / NIEHS) come the findings set out here.

Test [1] can be described thus: APR_HepG2_CellCycleArrest_24hr: Apredica 24-hour HepG2 Assay for Cell Cycle Arrest (AID 2282905).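 Note: cell cycle arrest scored as ratio of 2N to 4N nuclear DNA content.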 As to conditions: imaging, actives raise or lower the signal. In short, it runs like this:
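Step one: dose HepG2 with test compounds, 0.39–200 uM, 0.5% DMSO, 24 hr. Step two: fix, permeabilize, stain nuclei with Hoechst 33342. Step three: image six fields per well at 20x, quantify DNA content, fit bidirectionally relative to DMSO.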

A short description of test [2]: APR_HepG2_CellLoss_24hr: Apredica 24-hour HepG2 Assay for Cell Loss (AID 2282908).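 For AC50: fit in both directions so a hit may be cell loss or gain.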 The settings on record: high-content imaging. In short, it runs like this:
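Duplicate wells received compound at ten concentrations (0.39–200 uM; final DMSO 0.5% v/v). After fixation with formaldehyde, nuclei stained with Hoechst 33342 were imaged at 20x. Loss or gain of cell count was fitted relative to DMSO controls.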

Test [3] is described as follows: APR_HepG2_MicrotubuleCSK_24hr: Apredica 24-hour HepG2 Assay for Microtubule CSK Stabilty (AID 2282909). The settings on record: HepG2 microtubule cytoskeleton imaging, actives raise or lower the signal. A digest of the protocol:
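Microtubule stability is scored from tubulin immunofluorescence in fixed HepG2 cells imaged at 20x. Cells receive ten compound concentrations up to 200 uM for 24 h; taxol and DMSO serve as positive and negative controls.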

Test [4] is described as follows: APR_HepG2_MitoticArrest_24hr: Apredica 24-hour HepG2 Assay for Mitotic Arrest (AID 2282910). As to conditions: high-content imaging, actives raise or lower the signal. In short, it runs like this:
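Treatment lasted 24 hr in the human HepG2 line at 0.39–200 uM, solvent held at 0.5% DMSO. Fixed cells were stained with Hoechst 33342 and anti-phospho-histone H3, imaged at 20x, and analysed by gain- or loss-of-signal fitting against DMSO.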

Test [5] is described as follows: APR_HepG2_MitoMembPot_24hr: Apredica 24-hour HepG2 Assay for Mitochondrial Membrane Potential (AID 2282911). The settings on record: imaging, actives raise or lower the signal. In short, it runs like this: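 Human hepatoma HepG2 cultures received ten compound concentrations up to 200 uM for 24 hr. Membrane-potential dye signal, captured by automated fluorescence microscopy, was scored for gain or loss against DMSO controls.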

Test [6] in a line: APR_HepG2_MitoMass_24hr: Apredica 24-hour HepG2 Assay for Mitochondrial Mass (AID 2282912). As to conditions: high-content imaging, actives raise or lower the signal. In short, it runs like this: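 Readout: fluorescence of MitoTracker Red CMXRos (250 nM, added 30 min pre-fixation) in fixed HepG2 cells imaged by HCS. Exposure lasted 24 hr at 0.39–200 uM; increases and decreases were both fitted relative to DMSO.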

The nature of test [7]: APR_HepG2_p53Act_24hr: Apredica 24-hour HepG2 Assay for p53 Activation (AID 2282913).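 Note: p53 protein immunofluorescence averaged per cell in HepG2 with Hoechst nuclei.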 As to conditions: high-content imaging, actives raise or lower the signal. A digest of the protocol: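 Automated fluorescence imaging quantifies p53 immunostaining in HepG2 cells after a 24 hr exposure (0.39–200 uM, duplicate, 0.5% DMSO). Nuclei are located by Hoechst 33342 staining.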
The nature of test [8]: APR_HepG2_CellLoss_72hr: Apredica 72-hour HepG2 Assay for Cell Loss (AID 2282915). The settings on record: high-content imaging. In short, it runs like this: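 HepG2 cells were exposed for 72 hr to compounds at 0.39–200 uM (ten concentrations, duplicate) in 0.5% v/v final DMSO. Nuclei were stained with Hoechst 33342 after 3.7% formaldehyde fixation, imaged at 20x, and counted; fits bidirectional versus DMSO.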

Test [9] in a line: APR_HepG2_NuclearSize_24hr: Apredica 24-hour HepG2 Assay for Nuclear Size (AID 2282907). The settings on record: high-content imaging, actives raise or lower the signal. A digest of the protocol: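 After fixation and permeabilization, 24-hr-treated HepG2 cells were stained with Hoechst 33342 and imaged on an ArrayScan (20x). Doses spanned 0.39–200 uM in duplicate. Nuclear diameter changes in either direction were fitted relative to 0.5% DMSO controls.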

The nature of test [10]: APR_HepG2_CellCycleArrest_72hr: Apredica 72-hour HepG2 Assay for Cell Cycle Arrest (AID 2282914). The settings on record: high-content imaging, actives raise or lower the signal. In short, it runs like this: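 Cell cycle arrest in HepG2 was scored from nuclear DNA content after 72 hr compound treatment (0.39–200 uM). Activity, either gain or loss, was fitted against the DMSO baseline.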

Active and inactive are the calls of the source. Rule for the calls: active = hit-call score of the fitted dose curve at least 0.9, where 1 is the maximum; inactive = score below 0.9.

For orientation: AC50 means the midpoint of the concentration-response curve, whichever way the signal moves. In the case of `C=CCCCCCCCCCCCC`, the AC50 in [1] was 69.9 µM (active); in [2], 52.7 µM (active); in test [7], 99.4 µM (active); in test [8], 87.6 µM (active). Moreover, the outcome in [3], in [4], in test [5] and in [6] was inactive.
In the case of `CCCCCCCCCCCCCCCCO`, the call in test [1], in test [9], in test [3], in test [5], in test [6] and in [10] was inactive. The compound was classed as inactive in [8].
In the case of `CC(=O)CC(c1ccccc1)c1c(O)c2ccccc2oc1=O` (stereo unspecified), the outcome in [1], in [2], in test [3], in test [4], in test [5] and in test [6] was inactive. Further, in test [8], the outcome was inactive.
`O=C1c2c(O)cccc2Cc2cccc(O)c21`: the result in test [1], in test [2], in [3], in [4], in test [6] and in test [7] was inactive. In addition, the outcome in test [10] and in [8] was inactive. Further, the AC50 in test [5] is 11.1 µM (active).
On to `CN(C)CCCN(C)CCCN(C)C`, for which the outcome in test [1], in [9], in [3], in [4], in test [5] and in [6] was inactive. The call in test [7], in [10] and in test [8] was inactive.
Regarding `Cn1cnc2c1c(=O)[nH]c(=O)n2C`, the compound was called inactive in test [1], in test [9], in [3], in test [5], in test [6] and in test [8].
Take `C/C=C/C=C/C(=O)O`: the call in [1], in test [9], in test [3], in test [5] and in [6] was inactive. Moreover, the values for the AC50 in [10] and in test [8] were 71.5 µM (active) and 83.7 µM (active), respectively.
As for `COC(=O)CCC(=O)OC`, the result in test [1], in [2], in [3], in [4], in test [5] and in [6] was inactive. For the same compound, the compound was classed as inactive in test [7], in test [10] and in test [8].
Consider `OCC(CO)n1cnc(-c2ccc(F)cc2)c1-c1ccnc(Oc2ccccc2)n1`, for which the result in test [1], in [2], in test [3], in test [4], in [5] and in test [6] was inactive. Besides, the result in test [7], in test [10] and in test [8] was inactive.
Turning to `CC1=C(C)S(=O)(=O)CCS1(=O)=O`, the outcome in test [1], in [2], in [3], in [4], in test [5] and in test [6] was inactive. Moreover, in [7], the call was inactive. The AC50 in test [8] is 37.4 µM (active).
On to `CCCCCCCC(=O)OC`, for which the result in test [1], in test [9], in [3], in test [5], in [6] and in [7] was inactive. The call in test [8] was inactive.
Take `COC(=O)[C@H]1[C@H]2C[C@@H]3c4[nH]c5cc(OC)ccc5c4CCN3C[C@H]2C[C@@H](OC(=O)c2cc(OC)c(OC)c(OC)c2)[C@@H]1OC`: the AC50 is 79 µM (active) in test [1]; 44.3 µM (active) in test [3]; 90.2 µM (active) in [5]; 41.2 µM (active) in test [6]; 40.3 µM (active) in test [7]; 19.5 µM (active) in test [8]. In addition, the result in test [9] was inactive.
As to `O=C1OC(c2ccc(O)cc2)(c2ccc(O)cc2)c2ccccc21`, the AC50 in test [1] was 81.1 µM (active); in test [2], 90.7 µM (active); in test [4], 61.4 µM (active); in test [6] it was 92.7 µM (active); in test [7] it was 51.8 µM (active); in test [10], 55.9 µM (active). In addition, the AC50 in test [8] was 102 µM (active). Further, the call in [3] and in test [5] was inactive.
For the compound `CCCCOC(=O)CCCCC(=O)OCCCC`, the call in test [1], in test [9], in [3], in [4], in test [5] and in test [6] was inactive. Besides, the result in [10] and in test [8] was inactive.
With `CCCCC(CC)CO` (stereo unspecified), the result in test [1], in [9], in [3], in test [5], in test [6] and in test [7] was inactive. The call in [10] and in test [8] was inactive.
With `C#CC(O)C(CC)CCCC` (stereo unspecified), the compound was classed as inactive in [1], in test [9], in test [3], in test [4], in test [5] and in test [6]. In test [8], the compound was classed as inactive.
Take `Cc1cc(Cc2ccc(N)c(C)c2)ccc1N`: the figures for the AC50 in test [1] and in test [8] were 35.1 µM (active) and 77.8 µM (active), respectively. The compound was called inactive in [3], in [4], in test [5], in test [6] and in [7].
Take `CN(C)C(=O)NC1(c2ccccc2)CCN(CC[C@@]2(c3ccc(F)c(F)c3)CN(C(=O)c3ccccc3)CCO2)CC1`: the compound was called inactive in [1], in test [3], in test [5], in test [7] and in test [10]. In addition, the figures for the AC50 in test [6] and in test [8] were 97.8 µM (active) and 111 µM (active), respectively.
For `CC(C)COC(=O)CCCCC(=O)OCC(C)C`, the compound was classed as inactive in [1], in test [2], in test [3], in [4], in [5] and in [6]. Besides, the result in test [8] was inactive.
For `CC(=O)OC1CC(C)OC(C)O1` (stereo unspecified), the outcome in [1], in [2], in [3], in test [5], in test [6] and in test [10] was inactive. Besides, the call in test [8] was inactive.
In the case of `O=C1CCCCC1`, the outcome in test [1], in [3], in test [5], in test [6], in [10] and in test [8] was inactive.
`COC(=O)CCCC(=O)OC`: the call in test [1], in test [3], in test [4], in test [5], in [6] and in test [7] was inactive. Further, the outcome in [8] was inactive.
